According to PubChem BioAssay (NCATS):
Values without a mark were called inactive. Results filed as inconclusive are left out. Where a call stands in place of a potency, no number is given. Activity calls are given as the source filed them. Calls come from the whole dose curve; as a rule, active = well fitted curve in the direction sought with a large enough effect; inconclusive = small, poorly fitted or top-dose-only effect, or another doubt; inactive = no such curve, though single readings can be large; an effect the other way counts as inactive or inconclusive.

System: not listed separately
Assay: Viability counterscreen for agonist of constitutive androstane receptor (CAR) against the NCATS DSHEA and TCM libraries (AID 1794838);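 note: HepG2 cells with CYP2B6 reporter and hCAR plus 0.75 µM PK11195 antagonist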
Conditions: HepG2 cell viability counterscreen, CAR agonist assay, co-treated with 0.75 µM CAR antagonist; series mostly up to 40 µM
Procedure, shortened: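 Cell health was measured as CellTiter-Fluor signal in HepG2-CYP2B6-hCAR cells treated for 24 h with substances alongside the hCAR antagonist PK11195 (0.75 uM final).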

Structure (SMILES) | outcome | activity change, negative = cytotoxicity
CC1CC[C@]2(C(=O)O)CC[C@]3(C(=O)O)C(=CCC4[C@@]5(C)CC[C@H](OC6OC(C)C(O)C(OC7OC(CO)C(O)C(O)C7O)C6O)C(C)(C)C5CC[C@]43C)C2C1C (some centres undefined) | inactive | 
CC(C)=CCC[C@](C)(O)[C@H]1CC[C@]2(C)[C@@H]1[C@H](O)CC1[C@@]3(C)CC[C@H](O)C(C)(C)[C@@H]3[C@@H](O[C@@H]3O[C@H](CO)[C@@H](O)[C@H](O)[C@H]3O[C@@H]3O[C@H](CO)[C@@H](O)[C@H](O)[C@H]3O)C[C@]12C (some centres undefined) | inactive | 
CC(C)=CCC[C@](C)(O[C@@H]1O[C@H](CO[C@@H]2O[C@H](CO)[C@@H](O)[C@H](O)[C@H]2O)[C@@H](O)[C@H](O)[C@H]1O)C1CC[C@]2(C)[C@@H]1[C@H](O)CC1[C@@]3(C)CC[C@H](O[C@@H]4O[C@H](CO)[C@@H](O)[C@H](O)[C@H]4O[C@@H]4O[C@H](CO)[C@@H](O)[C@H](O)[C@H]4O)C(C)(C)[C@@H]3CC[C@]12C (some centres undefined) |  | 3.8% [at 8.32 µM]

Target: Nuclear receptor subfamily 1 group I member 3 (Homo sapiens) (UniProt Q14994)
Assay: Primary qHTS for agonist of constitutive androstane receptor (CAR) against the NCATS DSHEA and TCM libraries (AID 1794839);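 note: HepG2 cells expressing human CAR with a CYP2B6 reporter plus PK11195 antagonist; luciferase reporter luminescence read with ONE-Glo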
Conditions: CAR agonist reporter cells, qHTS luminescence, CAR antagonist co-added at 0.75 µM; series mostly up to 22 µM
Procedure, shortened: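 qHTS, agonist mode: HepG2-CYP2B6-hCAR, 2,500 cells/well, 5 h attach; cpds + PK11195 0.75 µM final; 24 h, 37 °C, 5% CO2. Readouts: CellTiter-Fluor (405/540 nm), then ONE-Glo luminescence.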

Chain of Nuclear receptor subfamily 1 group I member 3 (Homo sapiens) (Q14994 whole entry, looked up): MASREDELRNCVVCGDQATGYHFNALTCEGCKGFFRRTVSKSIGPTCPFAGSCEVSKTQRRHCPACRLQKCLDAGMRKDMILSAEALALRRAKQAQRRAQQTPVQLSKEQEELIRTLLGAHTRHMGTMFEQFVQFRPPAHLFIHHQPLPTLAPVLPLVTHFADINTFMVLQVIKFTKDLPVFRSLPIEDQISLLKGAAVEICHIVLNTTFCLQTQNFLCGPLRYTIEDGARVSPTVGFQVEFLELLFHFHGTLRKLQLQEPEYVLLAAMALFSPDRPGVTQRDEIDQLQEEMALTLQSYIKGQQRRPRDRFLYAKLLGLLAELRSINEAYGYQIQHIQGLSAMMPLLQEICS

Structure (SMILES) | outcome
CC1CC[C@]2(C(=O)O)CC[C@]3(C(=O)O)C(=CCC4[C@@]5(C)CC[C@H](OC6OC(C)C(O)C(OC7OC(CO)C(O)C(O)C7O)C6O)C(C)(C)C5CC[C@]43C)C2C1C (some centres undefined) | inactive
CC(C)=CCC[C@](C)(O)[C@H]1CC[C@]2(C)[C@@H]1[C@H](O)CC1[C@@]3(C)CC[C@H](O)C(C)(C)[C@@H]3[C@@H](O[C@@H]3O[C@H](CO)[C@@H](O)[C@H](O)[C@H]3O[C@@H]3O[C@H](CO)[C@@H](O)[C@H](O)[C@H]3O)C[C@]12C (some centres undefined) | inactive
CC(C)=CCC[C@](C)(O[C@@H]1O[C@H](CO[C@@H]2O[C@H](CO)[C@@H](O)[C@H](O)[C@H]2O)[C@@H](O)[C@H](O)[C@H]1O)C1CC[C@]2(C)[C@@H]1[C@H](O)CC1[C@@]3(C)CC[C@H](O[C@@H]4O[C@H](CO)[C@@H](O)[C@H](O)[C@H]4O[C@@H]4O[C@H](CO)[C@@H](O)[C@H](O)[C@H]4O)C(C)(C)[C@@H]3CC[C@]12C (some centres undefined) | inactive
OC[C@H]1O[C@@H](OC[C@H]2O[C@@H](OC/C=C/c3ccccc3)[C@H](O)[C@@H](O)[C@@H]2O)[C@@H](O)[C@@H]1O | inactive

System: not listed separately
Assay: HepG2 viability counterscreen (readout 2: ATP content) against the NCATS DSHEA and TCM libraries (AID 1794840)
Conditions: ATP content luminescence; series mostly up to 15.1 µM
Procedure, shortened: (§1)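 Same wells read twice: first fluorescence from cleaved GF-AFC substrate (25 uM final, 30 min, 37C) for live-cell protease, then CellTiter-Glo luminescence after 30 min at room temperature for ATP. HepG2 cells were exposed ~24 h to substances.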

Structure (SMILES) | outcome
CC1CC[C@]2(C(=O)O)CC[C@]3(C(=O)O)C(=CCC4[C@@]5(C)CC[C@H](OC6OC(C)C(O)C(OC7OC(CO)C(O)C(O)C7O)C6O)C(C)(C)C5CC[C@]43C)C2C1C (some centres undefined) | inactive
CC(C)=CCC[C@](C)(O)[C@H]1CC[C@]2(C)[C@@H]1[C@H](O)CC1[C@@]3(C)CC[C@H](O)C(C)(C)[C@@H]3[C@@H](O[C@@H]3O[C@H](CO)[C@@H](O)[C@H](O)[C@H]3O[C@@H]3O[C@H](CO)[C@@H](O)[C@H](O)[C@H]3O)C[C@]12C (some centres undefined) | inactive
CC(C)=CCC[C@](C)(O[C@@H]1O[C@H](CO[C@@H]2O[C@H](CO)[C@@H](O)[C@H](O)[C@H]2O)[C@@H](O)[C@H](O)[C@H]1O)C1CC[C@]2(C)[C@@H]1[C@H](O)CC1[C@@]3(C)CC[C@H](O[C@@H]4O[C@H](CO)[C@@H](O)[C@H](O)[C@H]4O[C@@H]4O[C@H](CO)[C@@H](O)[C@H](O)[C@H]4O)C(C)(C)[C@@H]3CC[C@]12C (some centres undefined) | inactive
OC[C@H]1O[C@@H](OC[C@H]2O[C@@H](OC/C=C/c3ccccc3)[C@H](O)[C@@H](O)[C@@H]2O)[C@@H](O)[C@@H]1O | inactive

System: not listed separately
Assay: HepG2 viability counterscreen (readout 1: protease activity) against the NCATS DSHEA and TCM libraries (AID 1794841);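 note: cells exposed to compounds for about 24 h before the protease read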
Conditions: qHTS concentration series; series mostly up to 15.1 µM
Procedure, shortened: as §1

Structure (SMILES) | outcome
CC1CC[C@]2(C(=O)O)CC[C@]3(C(=O)O)C(=CCC4[C@@]5(C)CC[C@H](OC6OC(C)C(O)C(OC7OC(CO)C(O)C(O)C7O)C6O)C(C)(C)C5CC[C@]43C)C2C1C (some centres undefined) | inactive
CC(C)=CCC[C@](C)(O)[C@H]1CC[C@]2(C)[C@@H]1[C@H](O)CC1[C@@]3(C)CC[C@H](O)C(C)(C)[C@@H]3[C@@H](O[C@@H]3O[C@H](CO)[C@@H](O)[C@H](O)[C@H]3O[C@@H]3O[C@H](CO)[C@@H](O)[C@H](O)[C@H]3O)C[C@]12C (some centres undefined) | inactive
CC(C)=CCC[C@](C)(O[C@@H]1O[C@H](CO[C@@H]2O[C@H](CO)[C@@H](O)[C@H](O)[C@H]2O)[C@@H](O)[C@H](O)[C@H]1O)C1CC[C@]2(C)[C@@H]1[C@H](O)CC1[C@@]3(C)CC[C@H](O[C@@H]4O[C@H](CO)[C@@H](O)[C@H](O)[C@H]4O[C@@H]4O[C@H](CO)[C@@H](O)[C@H](O)[C@H]4O)C(C)(C)[C@@H]3CC[C@]12C (some centres undefined) | inactive
OC[C@H]1O[C@@H](OC[C@H]2O[C@@H](OC/C=C/c3ccccc3)[C@H](O)[C@@H](O)[C@@H]2O)[C@@H](O)[C@@H]1O | inactive

Target: Glutathione peroxidase 1 (Homo sapiens) (UniProt P07203)
Assay: Primary qHTS Assay for Inhibitors of Recombinant Selenoprotein Glutathione Peroxidase 1 (GPX1) (AID 1845191); note: nearly all actives have a fitted effect of over 65% in size
Conditions: recombinant GPX1, GR-coupled NADPH fluorescence, 15 min; series mostly up to 48.8 µM
Procedure, shortened: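 GPX1 10 nM, GR 100 nM, GSH 1 mM, NADPH 0.5 mM, CHP 0.5 mM (final). 30-min cpd preincubation, RT. Ex340/Em450 read t=0, t=15 min.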

Chain of Glutathione peroxidase 1 (Homo sapiens) (P07203 whole entry, looked up): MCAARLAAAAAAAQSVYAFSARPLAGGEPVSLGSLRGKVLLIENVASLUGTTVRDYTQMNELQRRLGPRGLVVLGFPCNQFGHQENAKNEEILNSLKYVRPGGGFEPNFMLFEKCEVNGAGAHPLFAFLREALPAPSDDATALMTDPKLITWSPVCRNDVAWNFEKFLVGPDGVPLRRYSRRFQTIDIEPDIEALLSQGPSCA

Structure (SMILES) | Potency | activity, negative = inhibition
Cc1cc(C)c(Nc2ccnc(Nc3ccc(C#N)cc3)n2)c(C)c1 | inactive | 
CC(C)=CCC/C(C)=C/CO[C@@H]1O[C@H](CO)[C@@H](OC(=O)/C=C/c2ccc(O)cc2)[C@H](O[C@@H]2O[C@@H](C)[C@H](O)[C@@H](O)[C@H]2O)[C@H]1O | inactive | 
CC1(C)CC2C(C1)C(C)(O)C13CC1(COC3=O)C2O (centres undefined) | inactive | 
CC1=C(C)C(=O)OC(C(C)C2CCC3C4CC=C5CC(OC6OC(COC7OC(CO)C(O)C(O)C7O)C(O)C(O)C6O)CC(O)C5(C)C4CCC23C)C1 (centres undefined) | inactive | 
O=C(c1cccc(Cl)c1F)N1CCN(Cc2cccc(Nc3nccs3)n2)CC1 | inactive | 
CC(=O)NCC(=O)N1C2CCC1c1cc(Nc3ncc(C(F)(F)F)c(NC4CCC4)n3)ccc12 (centres undefined) | inactive | 
Cc1nc(Nc2n[nH]c3c2CN(C(=O)NC(CN(C)C)c2ccccc2)C3(C)C)c2sccc2n1 (centres undefined) | inactive | 
COc1ccc([C@@H]2OC[C@H]3[C@@H]2CO[C@@H]3c2ccc(OC3OC(CO)C(O)C(O)C3O)c(OC)c2)cc1OC (some centres undefined) | inactive | 
CC1CC[C@]2(C(=O)O)CC[C@]3(C(=O)O)C(=CCC4[C@@]5(C)CC[C@H](OC6OC(C)C(O)C(OC7OC(CO)C(O)C(O)C7O)C6O)C(C)(C)C5CC[C@]43C)C2C1C (some centres undefined) | inactive | 
CC(=O)OC[C@]12[C@H](OC(C)=O)C(=O)[C@@H]3[C@@H](OC(C)=O)[C@@]14O[C@@]3(C)COC(=O)c1cccnc1[C@@H](C)[C@H](C)C(=O)O[C@@H]([C@H](O)[C@@H]2OC(C)=O)[C@]4(C)O | inactive | 
CC(C)=CCC[C@](C)(O)[C@H]1CC[C@]2(C)[C@@H]1[C@H](O)CC1[C@@]3(C)CC[C@H](O)C(C)(C)[C@@H]3[C@@H](O[C@@H]3O[C@H](CO)[C@@H](O)[C@H](O)[C@H]3O[C@@H]3O[C@H](CO)[C@@H](O)[C@H](O)[C@H]3O)C[C@]12C (some centres undefined) | inactive | 
CCOc1cc(C(=O)N2CCC(N3CCN(C)CC3)CC2)ccc1Nc1ncc2c(n1)N(C1CCCC1)c1ccccc1C(=O)N2C | inactive | 
CC1(C)CCC2(C(=O)OC3OCC(O)C(O)C3O)CCC3(C)C(=CCC4C5(C)CC(O)C(OC6OC(COC7OCC(O)C(O)C7O)C(O)C(O)C6O)C(C)(C)C5CCC43C)C2C1 (centres undefined) | inactive | 
CC1=CC2C(CC1OC1OC(CO)C(O)C(O)C1O)C(C)CC(=O)C2C(C)C (centres undefined) | inactive | 
C[C@@H]1O[C@@H](O[C@H]2[C@H](O)[C@@H](O[C@@H]3O[C@H](CO)[C@@H](O)[C@H](O[C@@H]4O[C@H](CO)[C@@H](O)[C@H](O)[C@H]4O)[C@H]3O)[C@H](O[C@H]3CC[C@@]4(C)C(=CC[C@@H]5C4CC[C@@]4(C)C5C[C@@H]5OC6(CC[C@@](C)(CO[C@@H]7O[C@H](CO)[C@@H](O)[C@H](O)[C@H]7O)O6)[C@@H](C)[C@@H]54)C3)O[C@@H]2CO)[C@H](O)[C@H](O)[C@H]1OC1OC(CO)C(O)C(O)C1O (some centres undefined) |  | 1.32% [at 9.52 µM]
O=C(c1cc2c(cc1F)OC(c1ccc(F)cc1)(c1ccc(Cl)cc1Cl)O2)N1CCOCC1 (centres undefined) | inactive | 
CN(C)c1ccc2c(c1)OC(N)=C(C#N)C2c1cccc(C(F)(F)F)c1 (centres undefined) | inactive | 
Cc1cc(OCc2nc(-c3ccccc3Cl)cs2)ccc1OCC(=O)O | inactive | 
CC1OC(OC2C(O)C(OC3CCC4(C)C(CCC5(C)C4CC=C4C6CC(C)(COC7OC(CO)C(O)C(O)C7O)CC(O)C6(C)CCC45C)C3(C)C)OC(C(=O)O)C2O)C(O)C(O)C1OC1OCC(O)C(O)C1O (centres undefined) | inactive | 
CC(=O)OC1C(OC(=O)c2ccccc2)C2C(C)(C)CC(=O)CC2(C)C23CCC(C)(C2)C(O)CC13 (centres undefined) | inactive | 
COCCOc1cnc2ccn([C@H](C)c3nnc4c(F)cc(-c5cnn(C)c5)cn34)c(=O)c2c1 | inactive | 
CC12CCC(=O)C=C1C(O)CC1C2C(O)CC2(C)C1CC[C@]2(O)C(=O)CO (some centres undefined) | inactive | 
O=C(N/N=C/c1ccc(O)c(O)c1)c1cc2ccccc2cc1O | inactive | 
C=CC1C(OC2OC(CO)C(O)C(O)C2O)OC=C(C(=O)OC)C1CC1CC(=O)CC(CCc2ccc(O)cc2)O1 (centres undefined) | inactive | 
CC(C)C(CO)Nc1nc(Nc2ccc(C(=O)O)c(Cl)c2)c2ncn(C(C)C)c2n1 (centres undefined) | inactive | 
CC[C@]1(O)CC2CN(CCc3c([nH]c4ccccc34)[C@@](C(=O)OC)(c3cc4c(cc3OC)N(C)[C@H]3[C@@](O)(C(=O)OC)[C@H](OC(C)=O)[C@]5(CC)C=CCN6CC[C@]43[C@@H]65)C2)C1 (some centres undefined) | inactive | 
C[C@H](NC(=O)CCc1nc2ccccc2c(=O)[nH]1)c1ccccc1 | inactive | 
CC(C)=CC/C=C(\C)[C@H]1CC[C@]2(C)[C@@H]1[C@H](O)C[C@@H]1[C@@]3(C)CC[C@H](O)C(C)(C)[C@@H]3[C@@H](O[C@@H]3O[C@H](CO)[C@@H](O)[C@H](O)[C@H]3O)C[C@]12C | inactive | 
CC1CCC2C(C)(C)[C@@H](O)CC[C@]2(C)C12Cc1c(O)cc3c(c1O2)CN(C(CCC(=O)O)C(=O)O)C3=O (some centres undefined) | inactive | 
